The values below come from PubChem BioAssay.

The source made the active and inactive calls.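 Rule for the calls, unless noted: active = inhibition at or above 50% at 10 µM; inactive = inhibition below 50%.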

Experiment [1] can be described thus: inhibitors of TNFa-induced NFkB p65 translocation, primary screen, imaging, HUVEC, MLSMR starter and 10KST1 sets (AID 438;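 active = inhibition above 20% together with a positive visual image hit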;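 note: compound added about 3h40 before a 20 min TNFalpha stimulation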;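 for inhibition: signal is the nuclear over cytoplasmic p65 intensity ratio per well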). As to conditions: HUVEC TNFa-induced p65 nuclear translocation; cell count: measured here: nuclei count (cytotoxicity indicator), at 2.08 µM; inhibition: at 2 µM, stronger effect = higher value, 0% TNFa-plus-vehicle, 100% no-TNFa wells.
Experiment [2] can be described thus: inhibitors of mutant huntingtin aggregation, primary screen, imaging, exon1htt(103Q)mCFP cells, high-content imaging (AID 483;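 active = visual image review flags a hit and inhibition of aggregation exceeds 20%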;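 note: compound exposure lasted 3 days before fixation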;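 for nuclei count: percent of the per-plate median nuclei count of sample wells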). The following applies: exon1htt(103Q)mCFP cell line, aggregate imaging, at 2 µM; inhibition of aggregation: stronger effect = higher value; nuclei count: measured here: cell count, toxicity.
Experiment [3] in a line: inhibitors of E-selectin induction by TNFa, primary screen, imaging, HUVEC, immunofluorescence, MLSMR starter and 10KST1 sets (AID 487;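 active = visually confirmed hit in the image check and inhibition above 20%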;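 for inhibition: signal is fraction of cell area covered by stained E-selectin grains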;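 for nuclei count: 100% = median nuclei count of all wells on the same plate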). As to conditions: HUVEC TNFalpha-induced E-selectin immunofluorescence imaging, at 2 µM; inhibition: stronger effect = higher value; nuclei count: measured here: cell number, toxicity.
Experiment [4] has as its target Voltage-gated potassium channel subunit beta-2 (Rattus norvegicus) (UniProt P62483). The experiment can be described thus: KvBeta enzyme negative modulators, primary screen, biochemical, NADPH fluorescence (AID 622;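 active = fluorescence slope higher than the sample average by over 3 SD, cut at about -0.22 in these data, passing the limit was not always enough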;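 note: slope of raw intensity against log time taken from 70 to 1610 s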). The following applies: recombinant KvBeta, 4-cyanobenzaldehyde reduction, at 10 µM, stronger effect = higher value.
For experiment [5] the target is unchanged. The experiment can be described thus: KvBeta positive modulators, primary screen, biochemical, NADPH fluorescence (AID 623;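 active = NADPH fluorescence slope more negative than the mean of all samples by about 3 SD, 99.7% confidence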;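 note: fluorescence intensity change per second fitted from 20 to 320 s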). As to conditions: Recombinant KvBeta, NADPH fluorescence decrease slope, 10 min; at 10 µM; stronger effect = lower value.
For experiment [6], the target named is Alpha-2C adrenergic receptor (Homo sapiens) (UniProt P18825). Put plainly: modulators of alpha2C/GIRK thallium flux, primary screen, cell-based, HEK293 alpha2C/GIRK1/2 (AID 624;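 active = fluorescence slope after compound addition differing from the mean of all screened samples at 99.7% confidence, in either direction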;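 note: slope of fluorescence ratio to pre-addition baseline per second over 15 to 24 s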). The following applies: thallium flux BTC fluorescence, at 10 µM, actives lie on both sides.
Chain of Alpha-2C adrenergic receptor (Homo sapiens) (P18825 whole entry, looked up): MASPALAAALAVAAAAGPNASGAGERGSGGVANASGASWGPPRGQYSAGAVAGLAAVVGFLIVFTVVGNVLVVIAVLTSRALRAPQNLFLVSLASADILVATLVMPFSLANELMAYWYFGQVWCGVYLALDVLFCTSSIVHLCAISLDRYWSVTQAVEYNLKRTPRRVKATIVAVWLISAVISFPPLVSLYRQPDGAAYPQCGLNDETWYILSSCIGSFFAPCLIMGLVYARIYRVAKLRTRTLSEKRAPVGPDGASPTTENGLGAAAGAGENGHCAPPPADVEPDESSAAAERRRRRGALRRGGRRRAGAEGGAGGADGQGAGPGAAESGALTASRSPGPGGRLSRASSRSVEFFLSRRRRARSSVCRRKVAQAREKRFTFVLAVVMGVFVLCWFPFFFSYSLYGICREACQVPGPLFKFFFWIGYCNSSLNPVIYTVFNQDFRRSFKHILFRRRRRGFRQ
Experiment [7] can be described thus: inhibitors of Sendai virus-induced IRF3 signaling, primary screen, TLR/RLR signaling modifier project, cell-based, Sendai virus stimulus, luciferase, 10K MLSCN set (AID 602276).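 Note: firefly luciferase from ISG56 promoter only with Renilla not read in this screen; 0% = Sendai virus plus DMSO and 100% = medium plus DMSO without virus.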 The following applies: HEK293 RL24 IRF3 luciferase reporter, at 10 µM, stronger effect = higher value. For orientation: In a reporter assay the amount or activity of a reporter protein is the signal.

Experiment [8] can be described thus: inhibitors of poly I:C-induced TLR3 signaling, primary screen, cell-based, poly I:C stimulus, luciferase, 10K MLSCN set (AID 602277;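 active = inhibition of the reporter signal at or above 50%; inactive = inhibition below 50%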). As to conditions: HEK293-TLR3 RL24 IRF3 luciferase reporter, at 10 µM, stronger effect = higher value.

As usually defined, the inhibition is the drop in the measured response relative to a control, in per cent.

Chain of Voltage-gated potassium channel subunit beta-2 (Rattus norvegicus) (P62483 whole entry, looked up): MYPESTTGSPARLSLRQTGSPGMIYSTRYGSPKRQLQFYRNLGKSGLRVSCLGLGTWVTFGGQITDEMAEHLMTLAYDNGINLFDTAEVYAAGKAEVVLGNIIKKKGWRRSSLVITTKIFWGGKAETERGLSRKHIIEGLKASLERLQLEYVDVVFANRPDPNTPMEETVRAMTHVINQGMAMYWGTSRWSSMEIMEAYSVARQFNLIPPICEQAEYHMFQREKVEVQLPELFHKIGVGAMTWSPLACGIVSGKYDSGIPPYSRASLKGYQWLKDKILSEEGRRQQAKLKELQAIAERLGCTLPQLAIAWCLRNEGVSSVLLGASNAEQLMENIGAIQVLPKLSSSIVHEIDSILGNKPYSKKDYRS

Take `Cc1ccc(S(=O)(=O)N2CCN(S(=O)(=O)N(C)C)CC2)cc1`: in experiment [1], the cell count was 362. The inhibition in experiment [1] is 4.3% (inactive); in experiment [3], 8.9% (inactive); in experiment [7] it was 12.1% (inactive); in experiment [8], 15.4% (inactive). Moreover, the inhibition of aggregation in experiment [2] was -29.3% (inactive). Moreover, the values for the nuclei count in experiment [2] and in experiment [3] were 101% and 111%, respectively. Also, the fluorescence slope in experiment [4] was -0.518 (inactive). Further, in experiment [5], the NADPH fluorescence slope was -1.8e-06 (inactive). In experiment [6], the slope was 0.00563 (inactive).
On to `O=S(=O)(Nc1ccn(-c2ccccc2)n1)c1ccc(Br)cc1`, for which the cell count in experiment [1] turned out to be 395. The inhibition was -1.6% (inactive) in experiment [1], -35.6% (inactive) in experiment [3], 10.7% (inactive) in experiment [7] and 17.4% (inactive) in experiment [8]. Also, the inhibition of aggregation in experiment [2] was 20.2% (inactive). The nuclei count in experiment [2] amounted to 98%; in experiment [3], 119%. Also, the fluorescence slope in experiment [4] is -0.413 (inactive). Also, the NADPH fluorescence slope in experiment [5] was 0.000106 (inactive). For the same compound, the slope in experiment [6] is 0.00791 (inactive).
In the case of `CC1C=CC(C)C(C(=O)O)C1C(=O)O` (stereo not drawn), in experiment [1], the cell count was 543. Moreover, the inhibition in experiment [1] was -4.4% (inactive); in experiment [3], -15.8% (inactive); in experiment [7], 7.99% (inactive); in experiment [8] it was 41.3% (inactive). The inhibition of aggregation in experiment [2] was 13% (inactive). The figures for the nuclei count in experiment [2] and in experiment [3] were 46.5% and 96%, respectively. Also, the fluorescence slope in experiment [4] is -0.476 (inactive). Besides, the NADPH fluorescence slope in experiment [5] was -5.7e-05 (inactive). In addition, the slope in experiment [6] is 0.00278 (inactive).
`Cc1ccc(NC(=O)C2CCCN(S(=O)(=O)c3cnc[nH]3)C2)c(Br)c1` (stereo not drawn): the cell count in experiment [1] stood at 601. In addition, the inhibition in experiment [1] is 10.1% (inactive); in experiment [3], 12.8% (inactive); in experiment [7], 3.4% (inactive); in experiment [8], -7.13% (inactive). Moreover, the inhibition of aggregation in experiment [2] is -33.6% (inactive). Further, the nuclei count turned out to be 82.3% in experiment [2] and 108% in experiment [3]. Moreover, the fluorescence slope in experiment [4] is -0.543 (inactive). The NADPH fluorescence slope in experiment [5] was -6.4e-05 (inactive). Further, in experiment [6], the slope was 0.00566 (inactive).
With `CCCCN(C(=O)c1ccc(Cl)cc1)C1CC2CCC(C1)N2C` (stereo not drawn), the cell count in experiment [1] came to 588. Also, the inhibition is 6.5% (inactive) in experiment [1], -93.1% (inactive) in experiment [3], -6.18% (inactive) in experiment [7] and 35.3% (inactive) in experiment [8]. Moreover, in experiment [2], the inhibition of aggregation is 5.4% (inactive). In addition, the nuclei count came to 114% in experiment [2] and 116% in experiment [3]. In experiment [4], the fluorescence slope was -0.561 (inactive). The NADPH fluorescence slope in experiment [5] is -6.5e-05 (inactive). Besides, the slope in experiment [6] is 0.0056 (inactive).
As for `CCOC(=O)C(NC(C)=O)(Nc1ccc(S(=O)(=O)Nc2nccs2)cc1)C(F)(F)F` (stereo not drawn), in experiment [1], the cell count stood at 523. Further, the inhibition was -1% (inactive) in experiment [1], 4.2% (inactive) in experiment [3], 14.8% (inactive) in experiment [7] and 30.2% (inactive) in experiment [8]. Besides, the inhibition of aggregation in experiment [2] is 27% (inactive). Moreover, the nuclei count worked out at 93.8% in experiment [2] and 95.9% in experiment [3]. Besides, the fluorescence slope in experiment [4] was -0.645 (inactive). Also, in experiment [5], the NADPH fluorescence slope was 1.5e-06 (inactive). Further, the slope in experiment [6] is 0.00657 (inactive).
For the compound `CC(C)COC(=O)NCC12C=CC(O1)C1C(=O)N(c3ccc(Cl)cc3)C(=O)C12` (stereo not drawn), the cell count in experiment [1] was found to be 280. Moreover, the inhibition was -0.5% (inactive) in experiment [1], 5.7% (inactive) in experiment [3], -5.72% (inactive) in experiment [7] and 0.93% (inactive) in experiment [8]. For the same compound, in experiment [2], the inhibition of aggregation is -14.3% (inactive). Further, the nuclei count is 104% in experiment [2] and 119% in experiment [3]. Besides, in experiment [4], the fluorescence slope was -0.447 (inactive). Also, the NADPH fluorescence slope in experiment [5] is -0.000376 (inactive). The slope in experiment [6] is 0.005 (inactive).
On to `CC(C)(C)OC(=O)NCCc1nnc(SCC(=O)c2ccc(Cl)cc2)o1`, for which, in experiment [1], the cell count was determined as 282. Moreover, the inhibition in experiment [1] was -3.2% (inactive); in experiment [3] it was -56.7% (inactive); in experiment [7], 5.48% (inactive); in experiment [8] it was 34.1% (inactive). For the same compound, in experiment [2], the inhibition of aggregation was 36.8% (inactive). For the same compound, the nuclei count in experiment [2] was found to be 77.1%; in experiment [3], 85.4%. The fluorescence slope in experiment [4] was -0.495 (inactive). Moreover, the NADPH fluorescence slope in experiment [5] is 1.3e-05 (inactive). In experiment [6], the slope was 0.00407 (inactive).
